Calls of active or inactive are those of the source. The rule behind the calls is not given here.
target: Pantothenate synthetase (Mycobacterium tuberculosis (strain ATCC 25618 / H37Rv)) (UniProt P9WIL5); assay: Recombinant Mtb pantothenate synthetase (PanC) inhibitors, coupled enzyme, confirmatory (AID 375); conditions: coupled enzyme assay; at 10 µM, hits give high values;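 note: 0% = full reaction with vehicle and 100% = no enzyme background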
Sequence (P9WIL5 whole entry, looked up): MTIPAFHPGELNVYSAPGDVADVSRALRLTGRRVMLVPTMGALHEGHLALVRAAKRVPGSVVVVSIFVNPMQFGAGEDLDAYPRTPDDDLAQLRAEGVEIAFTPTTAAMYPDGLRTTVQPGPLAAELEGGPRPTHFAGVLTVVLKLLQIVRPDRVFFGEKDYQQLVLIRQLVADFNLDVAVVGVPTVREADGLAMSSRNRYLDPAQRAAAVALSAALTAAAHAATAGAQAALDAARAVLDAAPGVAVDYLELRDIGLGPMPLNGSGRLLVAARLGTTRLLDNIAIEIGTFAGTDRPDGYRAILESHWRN

| SMILES | inhibition |
| --- | --- |
| Cc1sc2ncnc(Oc3ccc(-n4ccnc4)cc3)c2c1C | 4% (inactive) |
| COC(=O)c1ccc(CSc2nc(-c3ccc(OC)cc3)nc3c2c(=O)n(C)c(=O)n3C)o1 | 10% (inactive) |
| O=C(Cn1cc2c(n1)CCCCC2)N1CCc2ccccc2C1 | 0% (inactive) |
| CSc1nsc(SCC(=O)N2CCc3ccccc32)n1 | 8% (inactive) |
| CCC(=O)c1ccc(O)cc1 | 0% (inactive) |
| Cc1ccccc1NC(=O)NCCCN1CCN(C2CCCCC2)CC1 | 0% (inactive) |
| CCCCc1ccc(NC(=O)N[C@H](C(=O)O)C(C)CC)cc1 (stereo partly drawn) | 0% (inactive) |
| CCCn1c(N2CCN(CC(=O)NCc3cccs3)CC2)nc2ccccc21 | 9% (inactive) |
| COc1ccc(N(C(=O)c2ccco2)S(=O)(=O)c2cc(OC)ccc2OC)cc1 | 0% (inactive) |
| Cc1ccc(NC2c3ncccc3C(=O)N2C2CCCCC2)cc1C (stereo not drawn) | 0% (inactive) |
| COc1ccc(-n2c(N)c(C(=O)NCc3ccco3)c3nc4ccccc4nc32)c(OC)c1 | 4% (inactive) |
| Cc1cc(C)nc(N(C#N)CC(=O)N2CCC(C(N)=O)CC2)n1 | 1% (inactive) |
| CCN1CCN(c2ncnc3c2oc2nc(C)c4c(c23)CC(C)(C)OC4)CC1 | 0% (inactive) |
| O=C(O)COc1ccc2occ(C(=O)c3ccccc3)c2c1 | 0% (inactive) |
| C=CCc1ccccc1OCCCCN1CCCC1 | 0% (inactive) |
| COCCn1nnnc1C(C(C)C)N1CCN(C(=O)c2ccco2)CC1 (stereo not drawn) | 0% (inactive) |
| CC(C)=CCC(C)(C)C1OCCN1C(=O)c1ccccc1 (stereo not drawn) | 2% (inactive) |
| CCOc1ccc(S(=O)(=O)n2c(C)nc3ccccc32)cc1 | 0% (inactive) |
| COCCn1c(C)cc(C(=O)COC(=O)c2n[nH]c3ccccc23)c1C | 1% (inactive) |
| O=C(CSc1nc2ccccc2o1)N1CCN(C(=O)c2ccco2)CC1 | 0% (inactive) |
| CC(=NCC1CCNCC1)C1=C(O)CC(C)(C)CC1=O | 0% (inactive) |
| COc1ccc(-c2ccc(-c3nnc(-c4ccncc4)o3)cc2)cc1 | 4% (inactive) |
| COc1ccc(C2=Nn3c(nnc3-c3ccccc3)SC2)cc1OC | 0% (inactive) |

Source: PubChem BioAssay
